Compound activity (PubChem)
Hits are enriched below; roughly 1.8% of the tested compounds scored in any of these assays.
Glioma ERSR ind – inducers of ER stress response in human glioma cells; U87-MG GRP78 promoter luciferase reporter, 16 h; Potency, µM, inactives show at the highest dose activation, actives largely listed as activators; 0.02% of 420,000 active; further: potency means the concentration at half of the fitted maximal effect; series mostly up to about 76 µM; % of control where 0% means no effect; nearly all actives have a fitted effect of over 35% in size
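Stably transfected U87-MG human glioma cells carrying a GRP78-based luminescent sensor were seeded at 1000 cells/well, pin-dosed with compounds and incubated 16 h. Luciferase reagent was then added, and end-point luminescence was read after 10 min at room temperature.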
Mito fusion act – blocks mitochondrial division or promotes mitochondrial fusion. S. cerevisiae fusion-defective mutant growth rescue, CellTiterGlo 48 h. Potency, µM (top dose mostly 46.1 µM), inactives show at the top dose growth rescue (activation), usual class: activators. 0.23% of 320,000 active; further: potency means the concentration at half of the fitted maximal effect; % of control where 0% means no effect; nearly all actives have a fitted effect of over 45% in size
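Luminescent cell viability in 1536-well qHTS format served as the measure of rescued growth in ts fusion-mutant S. cerevisiae cultured on non-fermentable YPEG for 48 hours at 37C.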
AT treatment – potential ataxia-telangiectasia treatment | F2112 A-T fibroblasts, KAP-1 phosphorylation AlphaLISA; neocarzinostatin DNA damage 30 min before lysis | AID 485349 | 0.19% of 320,000 active | Potency, µM (top dose mostly 57.5 µM), inactives show at the highest dose activation, most hits filed as activators; further: potency means the concentration at half of the fitted maximal effect; % of control where 0% means no effect; nearly all actives have a fitted effect of over 45% in size
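ATM-like activity read as KAP-1 phosphorylation via AlphaLISA donor/acceptor antibody pairs after lysis and 6 hr at 25C. Cells were ATM-null patient fibroblasts (F2112, hTERT), dosed 60 min, then exposed to the DSB inducer NCS for 30 min.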
TCR activator – activates T cell receptor signaling; primary human leukocytes, anti-CD3, IL-2 HTRF, 48 h; Potency, µM (highest dose often 9.22 µM), for inactives: top-dose activation of IL-2 secretion, usual class: activators; 330,000 tested, under 10 active; AID 504894; further: % of control where 0% means no effect
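IL-2 produced over 48 hr by a-CD3 bead-stimulated primary human leukocytes exposed to compounds was detected with a homogeneous time-resolved FRET immunoassay, 665nm acceptor signal after 320nm excitation.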
MBNL1 CUG block – blocks human MBNL1 binding to CUG repeat RNA; Q9NR56; TR-FRET MBNL1-His/biotin-(CUG)12 binding, 665/545 ratio; Potency, µM (top dose mostly 57.5 µM), inactives show at the top dose activity change, negative = inhibition, actives largely listed as inhibitors; 0.036% of 280,000 active; active means well fitted inhibition curve with a large enough effect in the signal ratio, with a control signal flat, not every such curve was filed as active; inconclusive means small, poorly fitted or top-dose-only effect, or effect the other way, or a change in a side signal; inactive means no such curve, though single readings can be large or run the other way; the % refers to the signal ratio; further: potency means the concentration at half of the fitted maximal effect; on the % scale 0 is the no-effect control and ±100 the full control effect
Target sequence (Q9NR56 whole entry, looked up): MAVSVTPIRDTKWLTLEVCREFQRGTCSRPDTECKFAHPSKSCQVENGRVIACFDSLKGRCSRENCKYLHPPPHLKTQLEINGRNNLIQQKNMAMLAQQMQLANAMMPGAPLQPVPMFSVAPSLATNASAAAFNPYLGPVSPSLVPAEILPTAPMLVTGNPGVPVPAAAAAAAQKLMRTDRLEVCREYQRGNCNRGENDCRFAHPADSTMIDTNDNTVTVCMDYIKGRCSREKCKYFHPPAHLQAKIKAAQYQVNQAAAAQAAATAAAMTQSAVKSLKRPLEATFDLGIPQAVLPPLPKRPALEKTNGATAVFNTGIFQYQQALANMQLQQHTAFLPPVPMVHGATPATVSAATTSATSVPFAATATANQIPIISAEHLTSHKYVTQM
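Compounds (final 92 nM to 58 uM) are added to His-tagged MBNL1 and biotin-(CUG)12, then terbium anti-His antibody and streptavidin-XL665 (5 nM final). After 60 min at room temperature, the 665/545 nm ratio is read.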
ClpP mod – qHTS Assay for Activators of ClpP | purified B. subtilis ClpP, FRET peptide cleavage, 20 min | Potency, µM (doses to about 57.5 µM), inactives show at the top dose activity change, negative = active | 1.9% of 340,000 active | AID 651965, 2013; active means well fitted falling curve with a large enough effect; inconclusive means small, poorly fitted or top-dose-only effect; inactive means no such curve, though single readings can be large or run the other way; further: potency means the concentration at half of the fitted maximal effect; the source files actives as falling curves though it sought activators and does not explain the sign; nearly all actives have a fitted effect of over 65% in size
Target sequence (P80244 whole entry, looked up): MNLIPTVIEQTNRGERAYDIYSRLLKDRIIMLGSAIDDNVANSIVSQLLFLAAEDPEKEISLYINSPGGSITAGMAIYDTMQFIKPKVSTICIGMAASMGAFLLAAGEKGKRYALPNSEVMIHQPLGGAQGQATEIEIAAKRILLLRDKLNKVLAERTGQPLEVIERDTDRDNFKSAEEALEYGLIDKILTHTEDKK
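FRET quenching reversal measured ClpP activation: 10 microg/mL B. subtilis ClpP at pH 8 with the FRET-FV decapeptide, read at 430 nm after 320 nm excitation. The 20-min minus 0-min signal was scaled between DMSO/no-enzyme wells and ADEP (5.8 microM final).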
MBNL1-CUG FRET – confirmation of inhibitors of human MBNL1-poly(CUG) RNA binding. 50% of 140 active. TR-FRET MBNL1-His / biotin-(CUG)12 binding, 60 min. AID 493199. Potency, µM (doses to about 57.6 µM), for the others: at the top dose activity change, negative = inhibition, hits mostly inhibitors. shares compounds with MBNL1 CUG block
MBNL1-CUG Alpha – blocks MBNL1 binding to (CUG)12 RNA in AlphaScreen. shares compounds with MBNL1 CUG block. AlphaScreen MBNL1-His / biotin-(CUG)12 binding. Potency, µM (series often up to 57.7 µM), without a hit: at the top dose activity, negative = inhibition, hits mostly inhibitors. 30% of 140 active. AID 493205
Menin-MLL HTRF – MBNL1-CUG RNA binding inhibitor counterscreen activity; shares compounds with MBNL1 CUG block; His-Menin/biotin-MLL peptide TR-FRET counterscreen; Potency, µM (doses to about 57.6 µM), for the others: at the top dose activity, negative = inhibition, usual class: inhibitors; 20% of 120 active; AID 651843
Starred values were filed as active, the others as inactive; u = inconclusive; x = no result given; [ ] = remark or other dose. Unless noted, the call rests on the fitted dose curve; in most records, active means well fitted curve in the direction sought with a large enough effect; inconclusive means small, poorly fitted or top-dose-only effect, or another doubt; inactive means no such curve, though single readings can be large; an effect the other way counts as inactive or inconclusive.

SMILES	Glioma ERSR ind	Mito fusion act	AT treatment	TCR activator	MBNL1 CUG block	ClpP mod	MBNL1-CUG FRET	MBNL1-CUG Alpha	Menin-MLL HTRF
Cc1ccccc1C(=O)N1CCC(C(=O)N2CCCc3ccccc32)CC1	-1%	-5%	1%	2%	x	1%	x	x	x
CCOC(=O)/C(=N\Nc1ccccc1Cl)N1CC(C)OC(C)C1 (stereo unspecified)	-4%	2%	u	7%	0.025µM*	x	-4%	-6%	-1%
CCC(CC)NC(=O)Nc1ccc(F)c(Cl)c1	2%	-9%	3%	10%	40µM*	0%	u	4%	-23%
CCOC(=O)c1cc(-c2ccc(Cl)cc2)nc2c1c(C)nn2CCC#N	-2%	1%	3%	3%	21%	35µM*	x	x	x
CCCN1C[C@H](CSC)C[C@@H]2c3cccc4[nH]cc(c34)C[C@H]21	-4%	20%	-1%	-2%	u	-5%	u	-42%	x
Cc1c(CC(C)(C)C(=O)O)n(Cc2ccc(Cl)cc2)c2ccc(F)cc12	-2%	x	x	x	x	x	x	x	x
O=C(NC(NC(=S)Nc1ccccc1C(=O)O)C(Cl)(Cl)Cl)c1ccco1 (stereo unspecified)	-1%	-1%	-4%	-3%	x	28µM*	x	x	x
O=C1C(SCCO)=C(SCCO)C(=O)c2ccccc21	-13%	u	-5%	2%	u	2%	5µM*	10µM*	x
Brc1c(CSc2nncn2-c2ccccc2)nc2sccn12	0%	3%	3%	-3%	-3%	-1%	x	x	x
Oc1ccc(C(=S)N2CCCCC2)cc1	u	-2%	x	2%	-12%	1%	x	x	x
Cc1ccc(NC2c3ncccc3C(=O)N2Cc2cccs2)cc1 (stereo unspecified)	-1%	6%	0%	-4%	40µM*	x	52µM*	26µM*	-4%
Cc1ccc(-c2cc(C)nc3ncnn23)cc1	-6%	-4%	8%	11%	-3%	5%	x	x	x
CN1CC[n+]2cnc3ccccc3c21	-5%	0%	-6%	-2%	-4%	28µM*	x	x	x
COCC1CCCN(Cc2ccc3c(c2)CN(C(=O)c2ccc(-n4cccn4)cc2)CCO3)C1 (stereo unspecified)	-1%	x	x	x	x	x	x	x	x
CCOC(=O)CCCCC(=O)c1[nH]c(=O)[nH]c1CSc1nnc2c3ccccc3n(C(C)C)c2n1	15%	5%	0%	-5%[46.1 µM]	28µM*	-1%	u	3.7µM*	-11%
c1ccc(-c2csc(-c3nc4ccccc4[nH]3)n2)cc1	-3%	x	x	x	x	x	x	x	x
CC1=C(C(N)=O)C(c2cccnc2)n2nc(SCc3ccccc3Cl)nc2N1 (stereo unspecified)	-5%	-1%	x	-5%[46.1 µM]	25µM*	0%	2%	-4%	0%
Cc1cc(C(=O)CN2CCCCC2)c(C)n1-c1ccc(F)cc1	-2%	0%	1%	17%[46.1 µM]	-16%	25µM*	x	x	x
COC(=O)c1ccc(CN2CCOc3ccc(C(O)c4cccnc4)cc3C2)cc1 (stereo unspecified)	-3%	x	x	x	x	x	x	x	x
CCOc1ccc(N=Cc2ccc3ccccc3c2)cc1	-1%	2%	-1%	1%	1%	-2%	x	x	x
COc1ccc(-c2nc(CS(=O)CC(=O)NC3CCCc4ccccc43)c(C)o2)cc1OC (stereo unspecified)	-5%	1%	9%	-1%	-3%	4%	x	x	x
O=C(Cc1c(O)c2ccccc2[nH]c1=O)NCc1cccc(F)c1	-3%	1%	-4%	x	0%	28µM*	x	x	x
COc1ccc(C(=O)NCCN2Cc3cc(C)ccc3OC(C)C2)c(OC)n1 (stereo unspecified)	-4%	x	x	x	x	x	x	x	x
CCOC(=O)CCCCC(=O)c1[nH]c(=O)[nH]c1Cn1ccnc1	0%	0%	7%	16%	40µM*	1%	41µM*	u	-3%
O=C1Cc2ccccc2C(=O)N1Cc1ccccc1	-4%	-2%	4%	7%	25µM*	-2%	-9%	u	3%
SMILES	Glioma ERSR ind	Mito fusion act	AT treatment	TCR activator	MBNL1 CUG block	ClpP mod	MBNL1-CUG FRET	MBNL1-CUG Alpha	Menin-MLL HTRF
COc1ccc2oc(C(=O)Nc3nc4ccc(S(C)(=O)=O)cc4s3)c(C)c2c1	-3%	15%	0%	3%	x	16µM*	x	x	x
C[C@H]1COC(=O)O1	-4%	x	x	x	x	x	x	x	x
Cn1c2ccccc2c2cc(C(=O)N3CCOc4ccc(C(C)(O)CCn5cccn5)cc4C3)ccc21 (stereo unspecified)	-3%	x	x	x	x	x	x	x	x
COc1cccc(N(CC(=O)NCCN2CCOCC2)S(=O)(=O)c2ccccc2)c1	-6%	5%	-2%	14%	x	18µM*	x	x	x
COc1cc2nc(N3CCOCC3)nc(NC(C)C)c2cc1OC	x	x	x	x	x	3%	x	x	x
O=c1[nH]c(Nc2ccccc2Cl)cc2ccccc12	1%	x	x	2%	x	5%	x	x	x
